# A number with no mark means an inactive call. For some of these results: Results with a measured potency or affinity are listed apart. Calls of active or inactive are those of the source. Unless noted, the rule behind the calls is not given here.
# Legend:
# [1] = antimalarial activity against Dd2 strain (AID 2302;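 active = growth inhibition above 50% at the single 2 µM test dose, taken to imply half-maximal potency below 2 µM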;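 note: 0% = DMSO untreated growth and 100% = chloroquine plus artemisinin killed control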); conditions: P. falciparum Dd2 in RBCs, LDH growth readout, 72 h; at 2 µM; active compounds read high
# [2] = HepG2 cytotoxicity, primary screen, cytotoxicity control for P. falciparum antimalarial project, cell-based, ATP luminescence (AID 2303;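 active = inhibition above 50%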;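 note: 0% = DMSO wells and 100% = digitonin-killed cells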); conditions: HepG2 viability, 24-48 h, at 10 µM, active compounds read high
# [3] = target: L-lactate dehydrogenase (Plasmodium falciparum (isolate CDC / Honduras)) (UniProt Q27743); experiment: PfLDH activity inhibition – cell lysate, 3D7 strain, counter-screen for P. falciparum growth inhibition project (AID 2304);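 note: 0% = vehicle and 100% = reference inhibitor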; conditions: P. falciparum 3D7 crude extract, LDH APAD/NBT absorbance; at 2 µM; active compounds read high
# Chain of L-lactate dehydrogenase (Plasmodium falciparum (isolate CDC / Honduras)) (Q27743 whole entry, looked up): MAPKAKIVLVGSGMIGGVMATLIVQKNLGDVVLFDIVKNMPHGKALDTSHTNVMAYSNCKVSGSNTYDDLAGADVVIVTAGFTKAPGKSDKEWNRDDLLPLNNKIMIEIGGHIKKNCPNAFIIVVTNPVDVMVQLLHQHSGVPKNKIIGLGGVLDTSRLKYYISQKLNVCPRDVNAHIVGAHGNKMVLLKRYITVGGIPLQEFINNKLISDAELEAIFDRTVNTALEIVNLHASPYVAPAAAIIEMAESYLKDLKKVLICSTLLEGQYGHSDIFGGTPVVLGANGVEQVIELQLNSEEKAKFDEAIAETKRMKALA
# [4] = inhibition of 3D7 malaria parasite growth – strain 3D7 (AID 2306);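 note: 0% = DMSO wells and 100% = chloroquine plus artemisinin control wells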; conditions: P. falciparum 3D7 erythrocytic growth, LDH absorbance, 72 h; at 2 µM; active compounds read high
# [5] = target: Calcium-dependent protein kinase 1 (Plasmodium falciparum (isolate 3D7)) (UniProt P62344); experiment: PfCDPK1 kinase inhibitors, biochemical, TCAMS library (AID 1159585; cut-off not given, nearly all actives have IC50 up to about 0.98 µM;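 note: inhibitors leave more ATP so luminescence rises with inhibition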); conditions: recombinant PfCDPK1, Kinase-Glo ATP depletion luminescence
# Chain of Calcium-dependent protein kinase 1 (Plasmodium falciparum (isolate 3D7)) (P62344 whole entry, looked up): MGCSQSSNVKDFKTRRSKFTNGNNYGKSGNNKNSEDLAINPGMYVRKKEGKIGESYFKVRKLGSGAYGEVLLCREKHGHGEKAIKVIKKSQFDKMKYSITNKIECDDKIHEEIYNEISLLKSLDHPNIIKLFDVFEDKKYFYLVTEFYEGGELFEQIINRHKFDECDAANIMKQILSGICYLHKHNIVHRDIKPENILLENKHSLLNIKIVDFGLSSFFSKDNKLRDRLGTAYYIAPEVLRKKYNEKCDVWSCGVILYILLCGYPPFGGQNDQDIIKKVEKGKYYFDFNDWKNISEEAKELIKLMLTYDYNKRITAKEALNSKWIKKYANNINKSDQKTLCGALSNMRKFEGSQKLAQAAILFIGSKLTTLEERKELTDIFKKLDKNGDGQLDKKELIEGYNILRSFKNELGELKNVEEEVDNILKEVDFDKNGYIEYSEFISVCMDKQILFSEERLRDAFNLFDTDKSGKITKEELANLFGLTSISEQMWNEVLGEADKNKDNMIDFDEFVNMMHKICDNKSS
# [6] = target: Plasmodium falciparum protein kinase 6 (PK6, PF3D7_1337100) (UniProt Q8IDW1); experiment: PfPK6 kinase inhibitors, biochemical, TCAMS library (AID 1159586); conditions: recombinant PfPK6, Kinase-Glo ATP depletion luminescence
# Chain of Plasmodium falciparum protein kinase 6 (PK6, PF3D7_1337100) (Q8IDW1 1-305): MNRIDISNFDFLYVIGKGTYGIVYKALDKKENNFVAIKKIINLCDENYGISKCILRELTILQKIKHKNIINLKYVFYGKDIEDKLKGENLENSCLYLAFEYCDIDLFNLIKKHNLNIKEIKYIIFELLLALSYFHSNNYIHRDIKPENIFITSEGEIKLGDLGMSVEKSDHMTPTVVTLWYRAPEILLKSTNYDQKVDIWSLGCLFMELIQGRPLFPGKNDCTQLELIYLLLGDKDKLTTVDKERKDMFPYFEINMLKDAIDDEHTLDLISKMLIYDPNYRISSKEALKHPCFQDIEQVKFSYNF
# [7] = target: Protein kinase 7 (PK7), Plasmodium falciparum 3D7 (PF3D7_0213400) (UniProt Q7YTF7); experiment: inhibition of Plasmodium PK7 catalytic activity – biochemical, TCAMS antimalarial set, Kinase-Glo luminescence (AID 1159587); conditions: recombinant PfPK7, Kinase-Glo ATP depletion luminescence
# Chain of Protein kinase 7 (PK7), Plasmodium falciparum 3D7 (PF3D7_0213400) (Q7YTF7 1-343): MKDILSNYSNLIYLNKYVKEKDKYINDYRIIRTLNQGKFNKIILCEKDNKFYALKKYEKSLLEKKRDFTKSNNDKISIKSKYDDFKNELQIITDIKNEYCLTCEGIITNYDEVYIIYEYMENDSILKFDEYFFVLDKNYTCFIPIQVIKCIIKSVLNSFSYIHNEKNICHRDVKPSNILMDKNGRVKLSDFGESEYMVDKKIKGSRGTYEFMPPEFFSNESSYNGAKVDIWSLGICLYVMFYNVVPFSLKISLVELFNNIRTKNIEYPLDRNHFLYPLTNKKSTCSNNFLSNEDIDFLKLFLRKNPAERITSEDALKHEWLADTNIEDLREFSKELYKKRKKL
# [8] = target: Calcium-dependent protein kinase 4 (Plasmodium falciparum (isolate 3D7)) (UniProt Q8IBS5); experiment: PfCDPK4 kinase inhibitors, biochemical, TCAMS library (AID 1159588; cut-off not given, nearly all actives have IC50 up to about 0.91 µM); conditions: recombinant PfCDPK4, Kinase-Glo ATP depletion luminescence
# Chain of Calcium-dependent protein kinase 4 (Plasmodium falciparum (isolate 3D7)) (Q8IBS5 whole entry, looked up): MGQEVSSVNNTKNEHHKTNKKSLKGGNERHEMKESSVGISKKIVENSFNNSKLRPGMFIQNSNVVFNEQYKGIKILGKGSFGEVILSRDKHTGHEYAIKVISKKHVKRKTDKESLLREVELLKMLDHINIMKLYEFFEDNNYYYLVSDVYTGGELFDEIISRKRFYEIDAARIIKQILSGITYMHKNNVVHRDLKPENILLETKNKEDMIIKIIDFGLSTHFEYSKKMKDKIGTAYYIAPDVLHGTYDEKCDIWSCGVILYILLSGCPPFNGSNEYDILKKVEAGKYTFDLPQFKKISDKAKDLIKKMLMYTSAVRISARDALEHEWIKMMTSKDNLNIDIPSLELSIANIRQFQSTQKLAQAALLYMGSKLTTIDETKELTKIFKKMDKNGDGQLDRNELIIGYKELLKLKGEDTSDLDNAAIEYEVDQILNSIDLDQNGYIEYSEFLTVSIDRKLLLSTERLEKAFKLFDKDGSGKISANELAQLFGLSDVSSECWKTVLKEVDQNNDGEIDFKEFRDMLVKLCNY
Compound,growth inhibition [1],inhibition [2],inhibition [3] [%],growth inhibition [4],outcome [5],outcome [6],outcome [7],outcome [8]
Cc1ccc(NC(=O)NC2CCN(c3ccnc4ccccc34)C2)cc1 (stereo not drawn),48%,7%,0,99% (active),inactive,inactive,inactive,inactive
O=C1C(c2ccccc2)=C(Nc2ccc([N+](=O)[O-])cc2)c2ccccc21,73% (active),-2%,-2,95% (active),inactive,inactive,inactive,inactive
Cc1cccc2[nH]c(-c3cccc(-c4cccc(NC(=O)c5cn(C)c(=O)n5C)c4)c3)nc12,80% (active),5%,-5,99% (active),inactive,inactive,inactive,inactive
O=C(Nc1cccc(-c2ccc(-c3nc4ccccc4[nH]3)cc2)c1)c1csnn1,21%,31%,0,91% (active),inactive,inactive,inactive,inactive
Fc1ccc2nc(-c3ccc(-c4ccc(CN5CCC(CCN6CCCCC6)CC5)cc4)s3)[nH]c2c1,101% (active),96% (active),3,101% (active),inactive,inactive,inactive,inactive
CCCCN(C)CC#Cc1ccc(-c2ccc3[nH]c(C)c(Br)c(=O)c3c2)cn1,93% (active),3%,-3,98% (active),inactive,inactive,inactive,inactive
Cc1c(C)n(C2CCCC2)c2ncnc(OC3CCN(CC(=O)NCC4CC4)CC3)c12,89% (active),20%,1,89% (active),inactive,inactive,inactive,inactive
CCCCC(N)COc1cccc2c(-c3ccncc3)c(-c3cccc(NC(=O)Nc4ccccc4)c3)nn12 (stereo not drawn),82% (active),13%,0,102% (active),inactive,inactive,inactive,inactive
Nc1ncc(Cc2ccc3c(ccc4ccccc43)c2)c(N)n1,3%,9%,-5,97% (active),inactive,inactive,inactive,inactive
COc1ccc(CNC2CCN(c3ccc(NC(=O)c4cccc(Cl)c4)cc3)CC2)cc1OC,13%,26%,6,96% (active),inactive,inactive,inactive,inactive
COc1ccc(CNCc2ccccc2)cc1-c1ccc(OC)c(S(=O)(=O)NCCN2CCCC2)c1,55% (active),14%,-5,100% (active),inactive,inactive,inactive,inactive
CN(C)CCN1CCN(Cc2cccc(-c3csc(-c4nc5ccccc5[nH]4)c3)c2)CC1,97% (active),28%,-5,100% (active),inactive,inactive,inactive,inactive
CC(C)Sc1ccc(Cl)cc1CON1C(N)=NC(N)=NC1(C)C,90% (active),66% (active),6,93% (active),inactive,inactive,inactive,inactive
CC(NC(=O)c1cc(-c2ccccc2)nc2c1cnn2C(C)C)C1CC1 (stereo not drawn),88% (active),35%,-2,101% (active),inactive,inactive,inactive,inactive
Cc1cc(-c2nc3ccc(N4CCN(C)CC4)cc3[nH]2)nn1Cc1cc(Cl)ccc1OCC(C)C,67% (active),41%,1,99% (active),inactive,inactive,inactive,inactive
CCc1ccc(O)c(-c2cc(C(=O)Nc3cccnc3)[nH]n2)c1,99% (active),-4%,-7,98% (active),inactive,inactive,inactive,inactive
NC(=O)C1Cc2ccccc2CN1CC(=O)Nc1ccccc1Sc1ccccc1 (stereo not drawn),99% (active),5%,3,100% (active),inactive,inactive,inactive,inactive
O=C(c1cccc(-c2cccc(-c3nc4ccc(C(F)(F)F)cc4[nH]3)c2)c1)N1CCCCC1CN1CCC(O)C1 (stereo not drawn),101% (active),51% (active),0,91% (active),inactive,inactive,inactive,inactive
CCCn1c(Sc2ccc(C#N)c([N+](=O)[O-])c2)nnc1-c1ccc(N(C)C)cc1,98% (active),18%,7,97% (active),inactive,inactive,inactive,inactive
CC1(C)N=C(N)N=C(N)N1OCCCOc1ccccc1N,95% (active),70% (active),8,93% (active),inactive,inactive,inactive,inactive
CCOC(=O)N1CCN(CCCNc2c3ccc(Cl)cc3nc3ccc(OC)cc23)CC1,100% (active),52% (active),3,101% (active),inactive,inactive,inactive,inactive

Compound,growth inhibition [1],inhibition [2],inhibition [3] [%],growth inhibition [4],outcome [5],outcome [6],outcome [7],outcome [8]
CN(C)CCCOc1cccc(NC(=O)Nc2ccc(Cl)c(Cl)c2)c1,8%,6%,-1,90% (active),inactive,inactive,inactive,inactive
CC(=O)Nc1ccc(CN2CCC(CNC(=O)c3cc(-c4cccc(C(F)(F)F)c4)cs3)C2)cc1 (stereo not drawn),3%,24%,2,97% (active),inactive,inactive,inactive,inactive
Cc1cc(N[C@@H](Cc2ccccc2)C(=O)Nc2ccccc2)nc(NCCc2cccnc2)n1,57% (active),32%,-3,95% (active),inactive,inactive,inactive,inactive
COc1ccc(-c2nonc2NC(=O)c2ccc(OC(C)C)cc2)cc1OC,99% (active),11%,-3,100% (active),inactive,inactive,inactive,inactive
O=S(=O)(Nc1cc2c(cc1OCCCN1CCCCC1)CCNCC2)c1ccc(-c2ccc(Cl)cc2)cc1,19%,77% (active),2,100% (active),inactive,inactive,inactive,inactive
O=C(O)C[C@H](NC(=O)c1cc(-c2ccc3c(c2)OCO3)no1)C(=O)O (tested in a mixture with another compound),-3%,-4%,-2,98% (active),inactive,inactive,inactive,inactive
COc1cccc(-c2cc(C(F)(F)F)n3ncc(C(=O)Nc4cc(Cl)ccc4O)c3n2)c1,99% (active),-9%,5,99% (active),inactive,inactive,inactive,inactive
Cc1noc(C)c1-c1cccc(CNCc2ccc(-c3ccc(-c4nc5ccc(C(F)(F)F)cc5[nH]4)cc3)cc2)c1,97% (active),35%,2,102% (active),inactive,inactive,inactive,inactive
Cc1ccc(CNC(=O)[C@H](Cc2ccccc2)Nc2cc(C)nc(NCc3ccccc3C)n2)cc1,50% (active),23%,0,97% (active),inactive,inactive,inactive,inactive
CCC(C)c1ccc(O)c(NC(=O)c2cncc(Br)c2)c1 (stereo not drawn),16%,-13%,-4,100% (active),inactive,inactive,inactive,inactive
Cc1cccc(-c2ccc(NC(=O)Nc3ccc4nccc(N5CCN(C)CC5)c4c3)cc2C)n1,95% (active),4%,-3,101% (active),inactive,inactive,inactive,inactive
O=C(Nc1ccc(Cl)cc1)c1cc(Cl)cc2[nH]c(C(F)(F)F)nc12,100% (active),87% (active),2,100% (active),inactive,inactive,inactive,inactive
CN1CCN(c2cccc(NC(=O)c3ccc(-c4ccc(C#N)cc4)cc3)c2)CC1,7%,31%,2,84% (active),inactive,inactive,inactive,inactive
COCc1ccccc1C(=O)NCCOc1cc(C)cc(C)c1,95% (active),26%,5,96% (active),inactive,inactive,inactive,inactive
N=C(N)c1cccc(-c2cc(-c3cccc(C(=N)N)c3)on2)c1,78% (active),8%,3,96% (active),inactive,inactive,inactive,inactive
CC=Cc1cc(Cc2cnc(N)nc2N)cc(CCC)c1OC,1%,16%,5,97% (active),inactive,inactive,inactive,inactive
COc1ccc2nccc([C@@H](O)CN3CCC(NCc4nc5c([N+](=O)[O-])cccc5[nH]4)CC3)c2c1,84% (active),13%,-2,101% (active),inactive,inactive,inactive,inactive
CCCCN(CCCC)C(=NCCCCCCN=C(NC(N)=NCc1ccc(Cl)c(Cl)c1)N(CCCC)CCCC)NC(N)=NCc1ccc(Cl)c(Cl)c1,96% (active),9%,-7,100% (active),inactive,inactive,inactive,inactive
CCOC(=O)CCCOc1c(OC)cc(Cc2cnc(N)nc2N)cc1OC,7%,10%,8,96% (active),inactive,inactive,inactive,inactive
O=C(NCCCCN1CCN(c2cccc3c2CCCC3)CC1)c1ccc(NC(=O)c2ccc(Cl)cc2)cc1,85% (active),35%,3,101% (active),inactive,inactive,inactive,inactive
